# Assay results as given in the supplement of paper PMC6992640.
# ± gives the standard deviation of the averaged measurements.
# Tested on: HCI11 (cells of an ER-positive luminal breast cancer xenograft)
# Experiment: cell viability (% of vehicle); higher = less cytotoxic
# Settings: 10 µM; 72 h
# 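Also: PDX cells carrying CMV promoter-driven luciferase, viability read as total photon flux per second by IVIS imaging following D-luciferin, vehicle control 0.1% DMSO.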
row,SMILES,cell viability
1,C#CC1(O)CCC2C3CCc4cc(OC)ccc4C3CCC21C (centres undefined) [Mestranol],106
2,C=CCNC1=C2CC(C)CC(OC)C(O)C(C)C=C(C)C(OC(N)=O)C(OC)C=CC=C(C)C(=O)NC(=CC1=O)C2=O (centres undefined),72.5
3,CCCN(CCC)S(=O)(=O)c1ccc(C(=O)O)cc1 [Probenecid],94.6
4,Cc1onc(-c2ccccc2)c1C(=O)NC1C(=O)N2C1SC(C)(C)C2C(=O)[O-].O.[Na+] (centres undefined) [Oxacillin sodium monohydrate],110
5,NS(=O)(=O)c1cc2c(cc1Cl)NCNS2(=O)=O [Hydrochlorothiazide],92.7
6,NCCc1cnc[nH]1.O=P(O)(O)O.O=P(O)(O)O [Histamine Phosphate],98.4
7,NCC(O)c1ccc(O)c(O)c1.O.O=C(O)C(O)C(O)C(=O)O (centres undefined) [Noradrenaline bitartrate monohydrate],124
8,CCC1C(=O)N(C)c2cnc(Nc3ccc(C(=O)NC4CCC(N5CCN(CC6CC6)CC5)CC4)cc3OC)nc2N1C(C)C (centres undefined) [BI6727 (Volasertib)],115
9,CCC1OC(=O)C(C)C(OC2CC(C)(OC)C(O)C(C)O2)C(C)C(OC2OC(C)CC(N(C)C)C2O)C(C)(O)CC(C)CN(C)C(C)C(O)C1(C)O (centres undefined) [Azithromycin],121
10,CC(C)Cn1cnc2c(N)nc3ccccc3c21 [Imiquimod],42.7

# Tested on: HCI13 (cells of an ER-positive luminal breast cancer xenograft)
# Experiment: as above
# Settings: 10 µM; 72 h
row,SMILES,cell viability
1,CO[C@H]1C(=O)[C@]2(C)[C@@H](OC)C[C@H]3OC[C@@]3(OC(C)=O)[C@H]2[C@H](OC(=O)c2ccccc2)[C@]2(O)C[C@H](OC(=O)[C@H](O)[C@@H](NC(=O)OC(C)(C)C)c3ccccc3)C(C)=C1C2(C)C [Cabazitaxel],106 ± 5.1
2,O=C(NS(=O)(=O)c1ccc(Br)s1)c1ccc(Cl)cc1Cl [Tasisulam],158 ± 6
3,O=NN(CCCl)C(=O)NCCCl [Carmustine],134 ± 22
4,CCC1C(=O)N(C)c2cnc(Nc3ccc(C(=O)NC4CCC(N5CCN(CC6CC6)CC5)CC4)cc3OC)nc2N1C(C)C (centres undefined) [BI6727 (Volasertib)],84.6 ± 29
5,CC(C)Cn1cnc2c(N)nc3ccccc3c21 [Imiquimod],91 ± 20

# Tested on: HCI16 (cells of a triple-negative basal-like breast cancer xenograft)
# Experiment: as above
# Settings: 10 µM; 72 h
row,SMILES,cell viability
1,CC12CCC3c4ccc(O)cc4CCC3C1CCC2=O (centres undefined) [Estrone],89.5
2,CO[C@@]1(NC(=O)[C@H](C(=O)[O-])c2ccc(O)cc2)C(=O)N2C(C(=O)[O-])=C(CSc3nnnn3C)CO[C@@H]21.[Na+].[Na+] [Moxalactam (sodium salt)],148
3,CC(C)c1cc(C(=O)N2Cc3ccc(CN4CCN(C)CC4)cc3C2)c(O)cc1O,109
4,Cl.O=C1NCC2(CCN(CCc3ccccc3)CC2)O1 [Fenspiride HCl],104
5,C#C[C@]1(O)CC[C@H]2[C@@H]3CCC4=CC(=O)CC[C@@H]4[C@H]3C(=C)C[C@@]21CC [Etonogestrel],145
6,Cc1cc(Nc2cc(CN3CCOCC3)c3nc(C)c(Cc4ccc(Cl)cc4F)n3n2)n[nH]1,199
7,CCCC1O[C@@H]2C[C@H]3[C@@H]4CCC5=CC(=O)C=C[C@]5(C)[C@H]4[C@@H](O)C[C@]3(C)[C@]2(C(=O)CO)O1 (some centres undefined) [Budesonide],173
8,CC(C)(C#N)c1cc(Cn2cncn2)cc(C(C)(C)C#N)c1 [Anastrozole],120
9,O=C(Nc1cccc2c(=O)cc(-c3nn[nH]n3)oc12)c1ccc(OCCCCc2ccccc2)cc1 [Pranlukast],147
10,COc1ccccc1OCC(O)CO (centres undefined) [Guaifensin],117
11,O=C(Nc1c(Cl)cncc1Cl)c1ccc(OC(F)F)c(OCC2CC2)c1 [Roflumilast],196
12,CCCCCC(O)C=CC1C(O)CC(=O)C1CCCCCCC(=O)O (centres undefined) [Alprostadil],175
13,C#CC1(O)CCC2C3CCC4=CC(=O)CCC4C3CCC21C (centres undefined) [Norethindrone],128
14,CCCc1nc(C(C)(C)O)c(C(=O)O)n1Cc1ccc(-c2ccccc2-c2nn[nH]n2)cc1 [Olmesartan],136
15,CC12CCC3c4ccc(O)cc4CCC3C1CCC2O (centres undefined) [Estradiol],91.4
16,N=C(N)NCCCC[C@@H]1NC(=O)CCSSC[C@@H](C(N)=O)NC(=O)[C@@H]2CCCN2C(=O)[C@H](Cc2c[nH]c3ccccc23)NC(=O)[C@H](CC(=O)O)NC(=O)CNC1=O [Eptifibatide],194
17,C#CC1(O)CCC2C3CCC4=CC(=O)CCC4C3CCC21CC (centres undefined) [Levonorgestrel],121

row,SMILES,cell viability
1,CCC(=O)OCC(=O)C1(OC(=O)CC)C(C)CC2C3CCC4=CC(=O)C=CC4(C)C3(Cl)C(O)CC21C (centres undefined) [Beclomethasone dipropionate],175
2,C[C@@H]1C[C@H]2[C@H]3CCC4=CC(=O)C=C[C@]4(C)[C@@]3(F)[C@@H](O)C[C@]2(C)[C@@]1(O)C(=O)CO [Dexamethasone (DHAP)],180
3,CCC(=O)OC1(C(=O)CCl)C(C)CC2C3CCC4=CC(=O)C=CC4(C)C3(F)C(O)CC21C (centres undefined) [Clobetasol propionate],196
4,Nc1nnc(-c2cccc(Cl)c2Cl)c(N)n1 [Lamotrigine],128
5,Cl.O=C(CCCN1CCC(O)(c2ccc(Cl)cc2)CC1)c1ccc(F)cc1 [Haloperidol hydrochloride],127
6,CC(=O)OC1(C(C)=O)CCC2C3C=C(C)C4=CC(=O)CCC4(C)C3CCC21C (centres undefined) [Megestrol Acetate],102
7,O=c1c(O)c(-c2ccc(O)c(O)c2)oc2cc(O)cc(O)c12 [Quercetin],151
8,O=C(CCCN1CCN(c2ccccn2)CC1)c1ccc(F)cc1 [Azaperone],151
9,CC(NCCc1ccc(O)cc1)C(O)c1ccc(O)cc1.Cl (centres undefined) [Ritodrine HCl],111
10,C#CC1(O)CCC2C3CCc4cc(OC)ccc4C3CCC21C (centres undefined) [Mestranol],104
11,C=CCNC1=C2CC(C)CC(OC)C(O)C(C)C=C(C)C(OC(N)=O)C(OC)C=CC=C(C)C(=O)NC(=CC1=O)C2=O (centres undefined),106
12,CCCN(CCC)S(=O)(=O)c1ccc(C(=O)O)cc1 [Probenecid],145
13,Cc1onc(-c2ccccc2)c1C(=O)NC1C(=O)N2C1SC(C)(C)C2C(=O)[O-].O.[Na+] (centres undefined) [Oxacillin sodium monohydrate],127
14,NS(=O)(=O)c1cc2c(cc1Cl)NCNS2(=O)=O [Hydrochlorothiazide],177
15,NCCc1cnc[nH]1.O=P(O)(O)O.O=P(O)(O)O [Histamine Phosphate],131
16,NCC(O)c1ccc(O)c(O)c1.O.O=C(O)C(O)C(O)C(=O)O (centres undefined) [Noradrenaline bitartrate monohydrate],160
17,CCC1OC(=O)C(C)C(OC2CC(C)(OC)C(O)C(C)O2)C(C)C(OC2OC(C)CC(N(C)C)C2O)C(C)(O)CC(C)CN(C)C(C)C(O)C1(C)O (centres undefined) [Azithromycin],124
